Most compounds without a hit are left out; they make up all but 1.3% or so of the library.
GALK inhibitor = qHTS Assay for Inhibitors of Human Galactokinase (GALK). AID 1868, 2009. actives 0.007% (n = 270,000). Purified GALK, Kinase-Glo residual ATP luminescence. Potency, µM (series often up to 57.5 µM), for the others: at the top dose activity change, negative = inhibition, most hits filed as inhibitors. P51570; also: potency is read from the fitted curve at half-maximal effect
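Luminescence from leftover ATP (Ultra-Glo luciferase/luciferin) served as read-out after a 1 h room-temperature reaction of 5 nM GALK with 35 uM ATP and 100 uM galactose.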
TrxR1 substrate = qHTS Assay for Substrates of Mammalian Selenoprotein Thioredoxin Reductase 1 (TrxR1): qHTS; Thioredoxin reductase 1, cytoplasmic (Rattus norvegicus), O89049; purified TrxR1 substrate turnover, NADPH consumption readout; Potency, µM (titrated, usually from 114 µM), for the others: at the highest dose activity change, negative = substrate turnover; actives 0.01% (n = 390,000); AID 588456, 2011; also: potency is read from the fitted curve at half-maximal effect; nearly all actives have a fitted effect of over 50% in size
Target sequence (O89049 whole entry, looked up): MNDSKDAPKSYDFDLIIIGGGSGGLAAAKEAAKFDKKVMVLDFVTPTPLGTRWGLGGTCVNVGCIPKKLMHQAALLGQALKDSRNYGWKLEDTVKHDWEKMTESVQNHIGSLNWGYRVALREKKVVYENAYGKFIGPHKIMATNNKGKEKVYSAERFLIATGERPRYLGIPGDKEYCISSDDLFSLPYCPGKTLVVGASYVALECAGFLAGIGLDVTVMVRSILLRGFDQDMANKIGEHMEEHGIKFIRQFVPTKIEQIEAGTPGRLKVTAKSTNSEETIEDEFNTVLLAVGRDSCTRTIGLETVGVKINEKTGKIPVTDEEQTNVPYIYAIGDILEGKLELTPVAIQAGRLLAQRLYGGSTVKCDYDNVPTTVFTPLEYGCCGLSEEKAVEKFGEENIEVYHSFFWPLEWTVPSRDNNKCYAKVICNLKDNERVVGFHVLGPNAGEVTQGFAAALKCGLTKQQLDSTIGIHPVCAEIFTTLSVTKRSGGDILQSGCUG
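Rat TrxR1, dispensed at 90 nM, was prereduced with 400 uM NADPH (final) for 5 min at ~22 deg C, then incubated with compound 15 min before 400 uM selenite. A first-read NADPH fluorescence drop versus no-compound background flagged substrates.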
Giardia kill = Small Molecules that selectively kill Giardia lamblia: qHTS; Giardia lamblia trophozoite viability; activity change, % at 7.66 µM, hits read low; actives 0.15% (n = 340,000); AID 540267, 2011; in the data active = activity change below about -80%; inconclusive = between about -30% and that limit;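 also: parasites exposed to compound for two days anaerobically before the ATP read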
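Luminescence from cellular ATP indicates surviving trophozoites (100 cells/well) following 48 hrs anaerobic compound treatment at 37 deg C; signal develops 15-30 min at room temperature.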
Pin1 inh = qHTS Assay to Find Inhibitors of Pin1 | AID 504891, 2011 | Pin1 FP peptide displacement, HiFluor488, 10 min | actives 0.009% (n = 390,000) | Potency, µM (top dose mostly 115 µM), without a hit: at the highest dose activity, negative = inhibition, most hits filed as inhibitors | Peptidyl-prolyl cis-trans isomerase NIMA-interacting 1 (Homo sapiens), Q13526; active = well fitted inhibition curve with a large enough effect in the polarisation, with a control signal flat, not every such curve was filed as active; inconclusive = small, poorly fitted or top-dose-only effect, or effect the other way, or a change in a side signal; inactive = no such curve, though single readings can be large or run the other way; the % refers to the polarisation; also: potency is read from the fitted curve at half-maximal effect
TrxR1 inh = qHTS Assay for Inhibitors of Mammalian Selenoprotein Thioredoxin Reductase 1 (TrxR1): qHTS; Thioredoxin reductase 1, cytoplasmic (Rattus norvegicus), O89049; recombinant rTrxR1, NADPH fluorescence consumption, selenite substrate; Potency, µM (series often up to 114 µM), without a hit: at the top dose activity change, negative = inhibition, actives largely listed as inhibitors; actives 1% (n = 390,000); also: potency is read from the fitted curve at half-maximal effect; nearly all actives have a fitted effect of over 65% in size
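Rat TrxR1 (90 nM in the dispensed reagent) was pre-reduced with 400 uM NADPH for 5 min at room temperature, then incubated with compound for 15 min. After 400 uM selenite was added, NADPH fluorescence (Ex 340/Em 450 nm) was followed for 8 min.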
GCN5L2 inh = qHTS Assay for Inhibitors of GCN5L2. GCN5L2 HAT assay, ThioGlo1 CoA-SH fluorescence. Potency, µM (top dose mostly 58.9 µM), inactives show top-dose activity change, negative = inhibition, actives largely listed as inhibitors. actives 0.21% (n = 390,000); also: potency is read from the fitted curve at half-maximal effect
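GCN5L2 (20 nM) in 50mM HEPES pH 7.5, 0.1mM EDTA, 0.01% Tween-20 preincubated 15 min with compounds at room temperature. Reaction started with H3(1-25) 75uM, acetyl-CoA 70uM, ThioGlo1 50uM; CoA-thiol fluorescence (Ex340/Em540) read at 0 and 20 min.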
Active calls of the source: *; i = inactive; ? = inconclusive; · = no result shown; ! = not active in a repeat; [ ] = remark or other dose. Unless noted, calls follow the shape of the dose curve; as a rule, active = well fitted curve in the direction sought with a large enough effect; inconclusive = small, poorly fitted or top-dose-only effect, or another doubt; inactive = no such curve, though single readings can be large; an effect the other way counts as inactive or inconclusive. % is scaled to controls: 0 for no effect and ±100 for the full control effect.

SMILES	GALK inhibitor	TrxR1 substrate	Giardia kill	Pin1 inh	TrxR1 inh	GCN5L2 inh
CCn1c(=O)c([N+](=O)[O-])c(Cl)c2ccccc21	-3%	5%	1	-9%	2.5µM*	-2%
CCC(C)NC(=O)CS(=O)Cc1nc(-c2cccc(OC)c2)oc1C (stereo not given)	2%	10%[57.1 µM]	13	-4%	25µM*	-8%
CCOC(=O)c1ccc(NC(=O)CC2C(=O)N(c3ccc(C)cc3)C(=O)N2C2CCCC2)cc1 (stereo not given)	·	-5%	·	?	8%	-10%
CC(=O)Nc1cccc(C(=O)/C=C/c2ccc[nH]2)c1	-4%	-3%	1	47%	71µM*	3%
CC1(C)CC(=O)c2sc(NC(=O)CCS(=O)(=O)c3ccccc3)nc2C1	0%	7%[57.1 µM]	1	8%	6%[57.1 µM]	1%
COc1ccc(CC(=O)Nc2sc3c(c2C(N)=O)CCCC3)cc1	-2%	4%	5	-4%	19%	10%
Cc1cc2c(s1)c1cnn(Cc3c(F)c(F)c(C)c(F)c3F)c(=O)c1n2C	·	·	·	4%	·	·
COc1ccc(C2/C=C\CN(S(=O)(=O)CC34CCC(CC3=O)C4(C)C)CC(=O)N2Cc2ccc(F)cc2)cc1 (stereo not given)	·	-5%	16	1%	-7%	·
O=S(=O)(c1c(F)cccc1F)N1CCN(S(=O)(=O)c2c(F)cccc2F)CC1	·	·	·	5%	·	·
CCCCCCCCCCCCCCCCOC[C@H](COP(=O)([O-])OCC[N+](C)(C)C)OC(=O)CCCCCCCC(=O)O	·	·	·	·	·	16µM*
CCn1nc(C)cc1C(=O)Sc1ccc(Cl)cc1Cl	0%	7%	2	-2%	?	-1%
CCn1nc(C)cc1C(=O)Sc1cccc(Br)c1	0%	7%	-2	-2%	7.9µM*	-7%
O=C1CCc2cc(S(=O)(=O)Nc3cccc(-c4ccccc4)c3)ccc2N1	·	·	·	-1%	·	·
Nc1ccc(S(=O)(=O)c2cc(O)c3ccccc3c2O)cc1	·	-10%	-10	-17%	2.8µM*	·
CS(=O)(=O)NCc1ccccc1Br	·	0%	·	·	23%	-8%
O=[N+]([O-])c1ccc(O/N=[N+](\[O-])N2CCN(c3ncccn3)CC2)c([N+](=O)[O-])c1	·	10%[0.457 µM]	·	·	14µM*	·
CCC(=O)N1N=C(c2cccs2)CC1c1ccc(C)cc1 (stereo not given)	·	7%	-3	-4%	13%	-5%
CCCn1c(=O)c2[nH]c(-c3ccc(S(=O)(=O)O)cc3)nc2n(CCC)c1=O	·	629%[57.1 µM]	11	2%	22µM*!	-18%
CCN(CC)C(=O)COC(=O)c1ccc(O)cc1	-3%	4%[57.1 µM]	25	0%	10%[57.1 µM]	·
CCCCn1c(N)c(N(CCOC)C(=O)CC2CCCCC2)c(=O)[nH]c1=O	·	0%	3	-4%	7%	·
Cc1cccn2cc(CNC(=O)c3ccco3)nc12	-3%	-7%	8	-1%	-7%	35µM*
COc1ccc(C(=O)CCN(C)C)c2ccccc12	·	1%	·	·	0.4µM*	·
O=C(CCl)N1c2ccccc2Oc2ccc3ccccc3c21	·	8%	3	?	2.5µM*	·
Cc1ccc(-c2nn3c(C)nnc3s2)cc1NC(=O)c1ccc(-c2cccc(Cl)c2)o1	2%	-5%	10	?	35µM*	-24%
CN(c1ccc(F)cc1)S(=O)(=O)c1ccc(Cl)c(C(=O)NCC2(N3CCOCC3)CCCCC2)c1	·	-2%	25	-3%	6%	·

High-throughput results from PubChem.
